Residual activity data for eleven compounds are collected here from ChEMBL document CHEMBL2218924, “A broad activity screen in support of a chemogenomic map for kinase signalling research and drug discovery” (Biochem J, 2013).

Assay [1] has as its target T1, Serine/threonine-protein kinase 17A (Homo sapiens) (UniProt Q9UEE5).
T1 sequence (whole entry): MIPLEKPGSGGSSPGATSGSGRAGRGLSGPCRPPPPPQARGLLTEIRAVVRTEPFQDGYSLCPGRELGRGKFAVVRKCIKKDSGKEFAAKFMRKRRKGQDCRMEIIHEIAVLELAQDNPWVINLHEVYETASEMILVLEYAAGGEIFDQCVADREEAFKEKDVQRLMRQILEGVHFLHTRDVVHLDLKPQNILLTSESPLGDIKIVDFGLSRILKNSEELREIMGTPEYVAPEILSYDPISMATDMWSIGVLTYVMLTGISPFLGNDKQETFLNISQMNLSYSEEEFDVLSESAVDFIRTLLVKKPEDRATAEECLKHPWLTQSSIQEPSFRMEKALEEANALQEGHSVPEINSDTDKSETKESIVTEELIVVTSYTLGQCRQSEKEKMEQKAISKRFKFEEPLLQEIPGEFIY
The note with it: at 10 µM.

Assay [2] has as its target T2, Dual specificity tyrosine-phosphorylation-regulated kinase 2 (Homo sapiens) (UniProt Q92630).
T2 sequence (whole entry): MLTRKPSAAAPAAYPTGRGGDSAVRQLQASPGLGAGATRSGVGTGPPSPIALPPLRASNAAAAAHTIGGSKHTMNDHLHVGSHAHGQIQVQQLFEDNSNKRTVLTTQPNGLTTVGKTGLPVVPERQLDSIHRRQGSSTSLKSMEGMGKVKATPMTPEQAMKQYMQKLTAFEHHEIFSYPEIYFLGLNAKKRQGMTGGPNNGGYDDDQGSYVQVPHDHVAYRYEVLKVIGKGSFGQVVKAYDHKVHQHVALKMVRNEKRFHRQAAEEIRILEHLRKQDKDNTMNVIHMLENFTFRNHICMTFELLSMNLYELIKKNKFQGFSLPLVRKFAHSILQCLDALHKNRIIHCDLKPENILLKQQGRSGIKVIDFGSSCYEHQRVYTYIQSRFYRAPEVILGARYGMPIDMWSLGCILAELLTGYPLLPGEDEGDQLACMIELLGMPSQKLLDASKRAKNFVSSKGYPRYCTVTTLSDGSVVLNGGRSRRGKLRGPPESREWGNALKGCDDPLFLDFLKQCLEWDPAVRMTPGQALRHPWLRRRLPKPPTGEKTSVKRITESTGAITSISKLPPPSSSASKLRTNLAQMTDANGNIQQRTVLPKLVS
Particulars: at 1 µM.

Assay [3] has as its target T2, Dual specificity tyrosine-phosphorylation-regulated kinase 2 (Homo sapiens). The note with it: at 10 µM.
For assay [4], the target named is T3, Ephrin type-A receptor 1 (Homo sapiens) (UniProt P21709).
T3 sequence (whole entry): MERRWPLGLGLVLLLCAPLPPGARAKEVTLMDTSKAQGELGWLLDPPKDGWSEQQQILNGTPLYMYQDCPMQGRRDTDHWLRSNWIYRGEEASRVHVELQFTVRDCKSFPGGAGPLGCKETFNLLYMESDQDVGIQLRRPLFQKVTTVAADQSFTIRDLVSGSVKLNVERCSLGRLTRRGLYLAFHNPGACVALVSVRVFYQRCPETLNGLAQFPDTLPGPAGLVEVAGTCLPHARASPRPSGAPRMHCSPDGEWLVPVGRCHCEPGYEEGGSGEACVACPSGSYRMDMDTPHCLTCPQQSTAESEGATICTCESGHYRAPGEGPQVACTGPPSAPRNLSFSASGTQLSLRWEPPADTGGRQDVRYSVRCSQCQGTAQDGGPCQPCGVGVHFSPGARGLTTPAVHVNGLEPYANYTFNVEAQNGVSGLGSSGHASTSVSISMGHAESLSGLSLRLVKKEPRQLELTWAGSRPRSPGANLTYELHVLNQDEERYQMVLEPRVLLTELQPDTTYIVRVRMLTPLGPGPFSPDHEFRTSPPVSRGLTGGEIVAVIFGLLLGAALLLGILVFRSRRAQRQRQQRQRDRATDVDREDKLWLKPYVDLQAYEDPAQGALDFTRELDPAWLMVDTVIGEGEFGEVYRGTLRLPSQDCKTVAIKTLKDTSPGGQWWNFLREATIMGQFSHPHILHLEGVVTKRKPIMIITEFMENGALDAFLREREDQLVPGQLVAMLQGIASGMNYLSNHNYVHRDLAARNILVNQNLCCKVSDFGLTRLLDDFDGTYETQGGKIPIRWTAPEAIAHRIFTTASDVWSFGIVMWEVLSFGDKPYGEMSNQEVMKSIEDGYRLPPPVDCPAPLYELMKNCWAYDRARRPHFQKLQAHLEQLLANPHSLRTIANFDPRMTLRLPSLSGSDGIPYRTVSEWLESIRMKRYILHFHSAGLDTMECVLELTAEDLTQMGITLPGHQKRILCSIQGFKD
Particulars: at 1 µM.

In assay [5] the target is T3, Ephrin type-A receptor 1 (Homo sapiens). Particulars: at 10 µM.
For assay [6], the target named is Ephrin type-A receptor 2 (Homo sapiens) (UniProt P29317). Particulars: at 1 µM.
Chain of Ephrin type-A receptor 2 (Homo sapiens) (P29317 whole entry): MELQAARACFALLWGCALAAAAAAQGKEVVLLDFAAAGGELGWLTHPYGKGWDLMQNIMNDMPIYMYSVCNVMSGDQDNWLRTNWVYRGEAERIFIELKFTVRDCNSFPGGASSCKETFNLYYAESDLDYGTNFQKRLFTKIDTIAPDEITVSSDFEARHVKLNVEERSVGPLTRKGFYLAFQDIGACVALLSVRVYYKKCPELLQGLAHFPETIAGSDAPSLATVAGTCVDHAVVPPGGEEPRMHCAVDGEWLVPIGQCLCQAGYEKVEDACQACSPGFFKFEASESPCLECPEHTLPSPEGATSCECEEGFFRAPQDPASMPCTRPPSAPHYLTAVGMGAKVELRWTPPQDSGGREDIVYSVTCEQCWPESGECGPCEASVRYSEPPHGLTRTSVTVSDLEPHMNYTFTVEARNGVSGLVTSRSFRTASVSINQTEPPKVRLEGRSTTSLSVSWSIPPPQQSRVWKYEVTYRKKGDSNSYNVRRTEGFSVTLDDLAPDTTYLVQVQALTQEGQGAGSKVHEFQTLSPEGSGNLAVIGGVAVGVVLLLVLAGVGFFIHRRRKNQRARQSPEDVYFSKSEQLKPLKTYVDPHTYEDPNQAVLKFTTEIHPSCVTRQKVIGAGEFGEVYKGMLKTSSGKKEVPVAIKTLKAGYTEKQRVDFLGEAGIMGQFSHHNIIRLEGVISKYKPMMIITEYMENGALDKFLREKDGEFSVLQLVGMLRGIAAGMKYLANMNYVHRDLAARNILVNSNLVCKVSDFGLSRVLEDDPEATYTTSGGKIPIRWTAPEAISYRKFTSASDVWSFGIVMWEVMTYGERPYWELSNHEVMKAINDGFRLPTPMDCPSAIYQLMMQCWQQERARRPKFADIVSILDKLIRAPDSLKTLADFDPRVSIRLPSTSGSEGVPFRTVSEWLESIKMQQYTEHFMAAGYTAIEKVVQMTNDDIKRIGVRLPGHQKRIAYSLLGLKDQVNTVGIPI
For assay [7] the target is unchanged. The note with it: at 10 µM.
For assay [8], the target named is T4, Ephrin type-A receptor 3 (Homo sapiens) (UniProt P29320).
T4 sequence (whole entry): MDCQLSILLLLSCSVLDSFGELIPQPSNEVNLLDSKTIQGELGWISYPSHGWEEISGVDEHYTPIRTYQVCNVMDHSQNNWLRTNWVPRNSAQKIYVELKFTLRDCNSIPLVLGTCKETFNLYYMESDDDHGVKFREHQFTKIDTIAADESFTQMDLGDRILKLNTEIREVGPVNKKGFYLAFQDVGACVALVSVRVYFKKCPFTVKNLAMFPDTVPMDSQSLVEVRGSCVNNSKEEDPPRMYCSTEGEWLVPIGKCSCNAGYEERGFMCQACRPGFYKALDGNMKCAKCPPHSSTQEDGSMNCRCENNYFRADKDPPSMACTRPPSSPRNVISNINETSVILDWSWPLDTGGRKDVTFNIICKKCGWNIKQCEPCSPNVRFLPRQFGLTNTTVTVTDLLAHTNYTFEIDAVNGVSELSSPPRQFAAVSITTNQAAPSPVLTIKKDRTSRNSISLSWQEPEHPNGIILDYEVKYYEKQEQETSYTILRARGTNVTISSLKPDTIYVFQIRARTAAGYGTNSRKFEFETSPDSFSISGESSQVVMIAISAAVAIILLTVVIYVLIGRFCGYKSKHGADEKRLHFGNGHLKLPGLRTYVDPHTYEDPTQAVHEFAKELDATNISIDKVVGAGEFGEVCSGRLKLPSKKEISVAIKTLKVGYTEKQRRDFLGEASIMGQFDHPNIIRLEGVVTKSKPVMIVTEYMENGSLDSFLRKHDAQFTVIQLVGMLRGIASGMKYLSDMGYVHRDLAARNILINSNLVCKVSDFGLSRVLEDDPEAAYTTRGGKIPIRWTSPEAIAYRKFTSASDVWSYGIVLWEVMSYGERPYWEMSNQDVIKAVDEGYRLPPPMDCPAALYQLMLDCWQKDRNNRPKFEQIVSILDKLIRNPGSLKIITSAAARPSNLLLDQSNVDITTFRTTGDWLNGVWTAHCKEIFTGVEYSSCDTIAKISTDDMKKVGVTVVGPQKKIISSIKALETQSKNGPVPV
Particulars: at 1 µM.

Assay [9] addresses Epidermal growth factor receptor (Homo sapiens) (UniProt P00533). Particulars: at 1 µM.
For assay [10] the target is unchanged. Particulars: at 10 µM.

Chain of Epidermal growth factor receptor (Homo sapiens) (P00533 whole entry): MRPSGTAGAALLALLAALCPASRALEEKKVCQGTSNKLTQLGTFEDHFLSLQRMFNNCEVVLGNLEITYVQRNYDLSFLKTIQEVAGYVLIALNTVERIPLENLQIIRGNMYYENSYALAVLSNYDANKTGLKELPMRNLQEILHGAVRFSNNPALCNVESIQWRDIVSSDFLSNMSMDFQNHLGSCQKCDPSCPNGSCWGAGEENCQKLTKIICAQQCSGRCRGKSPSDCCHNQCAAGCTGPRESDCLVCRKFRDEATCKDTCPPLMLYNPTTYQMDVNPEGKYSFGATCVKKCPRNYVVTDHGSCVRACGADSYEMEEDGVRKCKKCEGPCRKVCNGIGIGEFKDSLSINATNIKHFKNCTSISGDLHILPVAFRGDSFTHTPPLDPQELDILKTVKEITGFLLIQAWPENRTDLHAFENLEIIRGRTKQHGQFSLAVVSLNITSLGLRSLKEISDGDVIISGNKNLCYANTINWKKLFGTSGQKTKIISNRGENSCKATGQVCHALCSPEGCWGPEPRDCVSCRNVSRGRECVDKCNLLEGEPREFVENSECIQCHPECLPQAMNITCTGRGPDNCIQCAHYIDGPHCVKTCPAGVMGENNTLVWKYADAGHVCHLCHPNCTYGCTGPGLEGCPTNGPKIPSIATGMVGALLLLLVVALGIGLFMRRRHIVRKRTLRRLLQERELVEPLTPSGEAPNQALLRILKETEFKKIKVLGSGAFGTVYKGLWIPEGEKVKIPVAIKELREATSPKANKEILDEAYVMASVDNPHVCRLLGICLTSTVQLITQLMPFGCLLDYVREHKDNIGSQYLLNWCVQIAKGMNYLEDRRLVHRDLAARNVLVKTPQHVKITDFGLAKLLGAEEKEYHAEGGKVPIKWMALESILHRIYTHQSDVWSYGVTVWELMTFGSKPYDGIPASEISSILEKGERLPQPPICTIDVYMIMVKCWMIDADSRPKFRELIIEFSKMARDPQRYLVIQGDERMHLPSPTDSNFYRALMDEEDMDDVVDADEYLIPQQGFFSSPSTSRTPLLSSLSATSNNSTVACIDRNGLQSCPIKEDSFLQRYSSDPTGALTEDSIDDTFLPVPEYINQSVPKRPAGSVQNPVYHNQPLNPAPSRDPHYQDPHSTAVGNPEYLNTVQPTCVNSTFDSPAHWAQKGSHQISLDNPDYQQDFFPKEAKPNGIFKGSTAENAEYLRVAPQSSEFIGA

Turning to `COc1ccc(C(=O)Nc2sc3c(c2C(N)=O)CCCC3)cc1OC`, the residual activity was 111% in [1]; 98% in assay [2]; 90% in assay [3]; 92% in assay [4]; 111% in assay [5]; 109% in [6]. Moreover, the residual activity in assay [7] is 107%; in [8], 110%.

In the case of `O=C(O)c1ccc2c3c1cccc3c(=O)n1c3ccccc3nc21`, the residual activity in assay [1] is 13%; in assay [2] it was 54%; in assay [3], 11%; in assay [4], 103%; in assay [5], 89%; in assay [6] it was 88%. The residual activity in assay [7] stood at 102%; in assay [8], 103%.

As for `CC(C)n1cnc2c(NCc3ccccc3)nc(NCCCO)nc21`, the residual activity in [1] is 134%; in assay [2] it was 99%; in [3], 89%; in assay [9], -1%; in [10], -2%; in [4], 99%. The residual activity stood at 91% in [5], 102% in [6], 112% in assay [7] and 101% in assay [8].

As for `c1ccc2c(-c3ccncc3)c[nH]c2c1`, the residual activity was determined as 60% in assay [1]; 77% in assay [2]; 21% in assay [3]; 87% in [4]; 69% in assay [5]; 104% in assay [6]. Also, the residual activity was 92% in [7] and 106% in assay [8].

With `Cc1nc2cc3nc(-c4cccs4)cnc3cc2n1C`, the residual activity in [1] was determined as 14%; in assay [2], 108%; in assay [3], 87%; in assay [4], 111%; in assay [5], 121%; in assay [6] it was 110%. Further, the residual activity in [7] is 105%; in assay [8], 127%.

Regarding `O=C1NC(=O)/C(=C\c2ccc3nccnc3c2)S1`, the residual activity in assay [1] is 19%; in assay [2], 7%; in assay [3], -4%; in assay [9], 100%; in assay [10], 113%; in [4], 95%. Besides, the residual activity in [5] stood at 90%; in assay [6], 100%; in assay [7], 111%; in assay [8] it was 91%.

As to `COc1cccc(-c2cc(=O)c3ccccc3o2)c1N`, the residual activity is 70% in [1]; 100% in assay [2]; 94% in assay [3]; 99% in assay [4]; 92% in [5]; 97% in assay [6]. In addition, the residual activity was 117% in assay [7] and 110% in [8].

`COc1cc2ncnc(Nc3ccc(O)c(Br)c3)c2cc1OC`: the residual activity in assay [1] was found to be 18%; in assay [2] it was 48%; in [3], 10%; in [4], 35%; in assay [5], 8%; in assay [6] it was 90%. The figures for the residual activity in [7] and in [8] were 30% and 79%, respectively.

Consider `c1ccc(-c2n[nH]c3c2oc2ccccc23)cc1`, for which the residual activity in [1] worked out at 5%; in assay [2], 83%; in assay [3], 71%; in assay [4] it was 98%; in assay [5] it was 99%.

Regarding `CC[n+]1c(/C=C/N(C)c2ccccc2)n(-c2ccccc2)c2ccc(-c3nc4ccccc4s3)cc21`, the residual activity came out at 68% in assay [1]; 99% in assay [2]; 103% in assay [3]; 100% in assay [4]; 100% in [5]; 109% in [6]. For the same compound, the values for the residual activity in assay [7] and in assay [8] were 90% and 116%, respectively.

On to `O=Nc1c(-c2c(O)[nH]c3ccccc23)[nH]c2ccccc12`, for which the residual activity in assay [1] turned out to be 4%; in [2] it was 79%; in assay [3], 20%; in assay [4] it was 55%; in assay [5], 61%; in [6] it was 61%. For the same compound, the residual activity in assay [7] turned out to be 16%; in [8], 58%.
